Rows were chosen to be rich in hits. Some 11% of all compounds tested hit in one or more screens of this group.
G9a block = qHTS Assay for Inhibitors of Histone Lysine Methyltransferase G9a; AID 504332, 2011; Potency, µM (top dose mostly 102 µM), for the others: at the highest dose activity, negative = inhibition, most hits filed as inhibitors; G9a H3K9 monomethylation, AlphaScreen, 2 h; Histone-lysine N-methyltransferase EHMT2 (Homo sapiens), Q96KQ7; 350,000 tested, 8.8% active; further: potency means the concentration at half of the fitted maximal effect; nearly all actives have a fitted effect of over 75% in size
Target sequence (Q96KQ7 913-1193 limits assumed): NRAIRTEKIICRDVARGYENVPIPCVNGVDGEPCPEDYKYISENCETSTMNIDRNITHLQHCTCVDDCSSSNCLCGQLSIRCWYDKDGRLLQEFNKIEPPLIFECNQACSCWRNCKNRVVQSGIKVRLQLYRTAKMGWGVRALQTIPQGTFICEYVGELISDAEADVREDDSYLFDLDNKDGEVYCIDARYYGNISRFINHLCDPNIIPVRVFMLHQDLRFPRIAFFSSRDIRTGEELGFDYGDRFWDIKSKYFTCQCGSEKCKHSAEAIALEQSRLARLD
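Using a bead-based AlphaScreen, monomethylated H3K9 product from 2 h room-temperature reactions (G9a 20 nM, peptide 500 nM, SAM 20 uM) was detected with 0.5 ug/mL rabbit anti-H3K9me1 antibody.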
Tau FP inhib = qHTS for Inhibitors of Tau Fibril Formation, Fluorescence Polarization; Microtubule-associated protein tau (Homo sapiens), P10636; K18 P301L tau heparin fibrillization, Alexa594 FP, 6 h; Potency, µM (doses to about 57.7 µM), without a hit: top-dose activity, negative = inhibition, usual class: inhibitors; 280,000 tested, 0.39% active; AID 1468, 2008; further: potency means the concentration at half of the fitted maximal effect; nearly all actives have a fitted effect of over 55% in size
Target sequence (P10636 561-689 P618L limits assumed): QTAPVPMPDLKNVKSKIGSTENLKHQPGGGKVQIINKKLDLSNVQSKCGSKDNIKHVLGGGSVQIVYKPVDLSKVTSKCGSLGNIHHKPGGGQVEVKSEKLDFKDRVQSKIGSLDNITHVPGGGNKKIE
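FP of Alexa 594-tau after heparin (20 uM) induction. Substrate: human K18 P301L, 15 uM unlabeled, 0.24 uM labeled. Buffer 100 mM sodium acetate pH 7. 6 hr, 37 C.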
Sfp PPTase inh = qHTS Assay for Inhibitors of Bacillus subtilis Sfp phosphopantetheinyl transferase (PPTase) | 4'-phosphopantetheinyl transferase ffp (Bacillus subtilis), Q9F4F7 | Biochemical Sfp PPTase activity, qHTS | Potency, µM, without a hit: largest response in the series, negative = inhibition, usual class: inhibitors | 310,000 tested, 3.5% active;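 further: the enzyme is Sfp with the accession as filed and its product quenches rhodamine fluorescence; potency means the concentration at half of the fitted maximal effect; 0% = enzyme reaction without inhibitor and -100% = no enzyme wells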
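Fluorescence-quenching assay: 15 nM Sfp-PPTase preincubated 15 min at room temperature with compound, then 5 uM rhodamine-CoA and 12.5 uM BHQ-2-labelled YbbR peptide added. Fluorescence (ex 525/em 598 nm) read at start and after 30 min; difference gives rate.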
Tau fluor cs = Counterscreen qHTS for Inhibitors of Tau Fibril Formation, Fluorescence Polarization; 280,000 tested, 0.93% active; tau K18 P301L Alexa594 fluorescence, heparin fibrillization; Potency, µM (series often up to 57.7 µM), without a hit: at the highest dose activity change, negative = decrease; further: potency means the concentration at half of the fitted maximal effect; nearly all actives have a fitted effect of over 55% in size
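Human tau K18 P301L (15 uM unlabeled, 0.24 uM Alexa 594-labeled) in 100 mM sodium acetate pH 7 with 20 uM heparin, 6 hr at 37 C. ThT 30 uM added, 1 hr ambient; Alexa 594 FP and total fluorescence read at 555/632 nm.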
Tau ThT inhib = qHTS for Inhibitors of Tau Fibril Formation, Thioflavin T Binding. recombinant tau K18 P301L, heparin-induced fibrillization, ThT fluorescence. AID 1460, 2008. Potency, µM (doses to about 57.4 µM), for inactives: at the highest dose activity, negative = inhibition, hits mostly inhibitors. 270,000 tested, 2.1% active; further: potency means the concentration at half of the fitted maximal effect; nearly all actives have a fitted effect of over 55% in size
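Fibril formation assay: tau K18 P301L at 15 uM with trace Alexa 594 label, heparin inducer 20 uM, pH 7 sodium acetate buffer, 37 C for 6 hr; endpoint ThT signal.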
Coupling enz = qHTS Assay for Inhibitors of Fructose-1,6-bisphosphate Aldolase from Giardia Lamblia: Coupling assay counterscreen; 290,000 tested, 0.67% active; activity change, negative = inhibition, % at 58.2 µM, hits read low; coupling enzyme system counterscreen, AmpLite Red fluorescence; AID 2472, 2010; in the data active means activity change below about -30%
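Counterscreen of the coupled detection system alone, without aldolase: glyceraldehyde-3-phosphate coupling enzymes plus AmpLite Red readout. Compounds at 57.5 uM final, 10 min RT preincubation, 20 min RT reaction, fluorescence 525/598 nm.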
* = called active by the depositor; ? = inconclusive; / = not tested or not shown; [ ] = remark or other dose. Unless noted, the call rests on the fitted dose curve; in most records, active means well fitted curve in the direction sought with a large enough effect; inconclusive means small, poorly fitted or top-dose-only effect, or another doubt; inactive means no such curve, though single readings can be large; an effect the other way counts as inactive or inconclusive. Unless noted, on the % scale 0 is the no-effect control and ±100 the full control effect.

SMILES	G9a block	Tau FP inhib	Sfp PPTase inh	Tau fluor cs	Tau ThT inhib	Coupling enz
O=C(c1ccc(OC2CCN(CCc3ccccc3)CC2)cc1)N1CCC(CO)CC1	-5%	/	13%	/	/	4
COC(=O)CSc1nc(N)c2c3c(sc2n1)CCCC3	?	-2%	-15%	-16%	?	1
O=C(N/N=C/c1ccccn1)c1ccncc1	?	/	20µM*	/	/	0
CNC(=O)CSc1nnc(-c2cccc(S(=O)(=O)N3CCOCC3)c2)n1-c1ccc(F)cc1	?	3%	16%	4%	-8%	0
C=CCCCCCCCCCCCC(O)CC(O)CO (centres undefined) (tested in a mixture with another compound)	-39%[2.33 µM]	4%	17%	-12%	-4%	5
CCn1c(C(=O)N2CCC(C(=O)NCCCSC3CCCCC3)CC2)cc2sccc21	40µM*	-2%	9%	-22%	?	1
COc1c(C)cccc1C(=O)NC(=S)Nc1ccc2c(c1)Cc1ccccc1-2	19%[59 µM]	3%	9%	-3%	-13%	0
COc1cc(/C=C2\SC(=S)N(C(Cc3ccccc3)C(=O)O)C2=O)ccc1O (centres undefined)	/	2%	?	-17%	11µM*	10
COCc1nnc(NC(=O)C2CC(=O)N(CCc3ccc(F)cc3)C2)s1 (centres undefined)	40µM*	/	?	/	/	0
Cc1ccc(/C=N\NC(=O)Cn2nnc3ccccc32)o1	89µM*	-4%	?	-12%	-11%	6
COc1ccc(-c2cc(C(=O)NCC3CCCO3)c3cc(C(C)C)ccc3n2)cc1 (centres undefined)	-5%[59 µM]	/	-14%	/	/	-1
CC1=NOC(=O)/C1=C\c1ccc(-c2ccc(Br)cc2)o1	5µM*	2%	45µM*	-30%	28µM*	1
CC(=O)N1CCN(CC(O)COc2ccc(Br)cc2)CC1 (centres undefined)	8.9µM*	/	-22%	/	/	-1
COc1cccc(CN2CC(C(=O)NC3CCC3)CCC2=O)c1 (centres undefined)	?	/	-3%	/	/	1
Cc1ccc(F)cc1NC(=O)C1C2CCC(O2)C1C(=O)O (centres undefined)	79µM*	/	7%	/	/	-2
O=C(CCc1nc(-c2ccccc2)no1)NCc1ccco1	-17%[59 µM]	5%	-16%	3%	-3%	1
Brc1ccc(-c2csc(/N=C/N3CCOCC3)n2)cc1	50µM*	5%	6%	-14%	-21%	0
CCSc1nnc([C@H](Cc2ccccc2)NC(=O)OC(C)(C)C)o1	-1%[59 µM]	10%	16%	-7%	-13%	0
CC(C)CN1C=C2C(=O)C(C)(OC(=O)C3CCCC3)C(=O)C=C2C=C1c1ccsc1 (centres undefined)	-3%[59 µM]	-2%[11.6 µM]	16%	-15%[11.6 µM]	?	1
CC1CN(C(=S)NC(=O)c2ccco2)CC(C)O1 (centres undefined)	?	-3%	?	5%	-1%	1
C/C(=N\NC(N)=S)C1(C)CC2(CC(C)(C)OC2=O)C(=O)O1 (centres undefined)	11%	-5%	-15%	0%	-1%	4
O=C(NCC1CCCO1)c1c[nH]c2ccc(S(=O)(=O)Nc3cccc(C(F)(F)F)c3)cc2c1=O (centres undefined)	1%[59 µM]	?	/	?	6%	/
O=C(/C=C\c1ccc(-c2cccc([N+](=O)[O-])c2)o1)N1CCOCC1	32µM*	1%	20µM*	?	?	2
Cc1ccc(-c2onc(C)c2C)cc1S(=O)(=O)Nc1cccc(Cl)c1C	9%[59 µM]	4%	/	?	?	/
COc1cccc(NC(=O)CSc2nc(=O)n(Cc3ccccn3)c3c2CCC3)c1	4%[59 µM]	-5%	/	-2%	-1%	/
COc1ccc(NC2=NCCC(=O)N2Cc2cccs2)cc1	45µM*	-4%	?	-6%	-12%	-1
Cc1noc(C)c1-c1nc(NCc2cccs2)c2ccccc2n1	-46%[0.501 µM]	/	71µM*	/	/	1
